In PubChem BioAssay AID1159580 (chemical genetic matrix, 2015):
The campaign covered roughly 5,500 compounds. About 2,000 (36%) were called active. Inconclusive results (about 18%) are left out. No stated cut-off is given here; in the data, active means normalized growth mostly below about 0.91 (no sharp cut-off); inconclusive means no clear call, values can overlap the other calls; inactive means mostly above about 0.92. Some of the results follow.

Assay: chemical genetic growth profiling, strain panel (AID 1159580);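 further: tested at 20 µM; growth read once vehicle control cultures reached saturation at 30 °C; 1 = growth at the plate median or of vehicle wells; lower values mean less growth of the strain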
Details: growth OD

Measured: normalized growth

CC(=O)c1ccc(-c2ccc(C(C)=O)cc2)cc1
inactive: S. cerevisiae deletion strains, locus YAL013W, strain DEP1, hits give low values 1 | S. cerevisiae deletion strains, locus YBR229C, strain ROT2, hits give low values 0.999 | S. cerevisiae deletion strains, locus YDL101C, strain DUN1, hits give low values 1.03 | S. cerevisiae deletion strains, locus YDL134C, strain PPH21, hits give low values 1.01 | S. cerevisiae deletion strains, locus YDR150W, strain NUM1, hits give low values 1 | S. cerevisiae deletion strains, locus YEL061C, strain CIN8, hits give low values 1.01 | S. cerevisiae deletion strains, locus YGR078C, strain PAC10, hits give low values 1.02 | S. cerevisiae deletion strains, locus YGR229C, strain SMI1, hits give low values 1 | S. cerevisiae deletion strains, locus YHR030C, strain SLT2, hits give low values 0.999 | S. cerevisiae deletion strains, locus YHR087W, strain rtc3, hits give low values 0.987 | S. cerevisiae deletion strains, locus YJR043C, strain POL32, hits give low values 0.974 | S. cerevisiae deletion strains, locus YJR075W, strain HOC1, hits give low values 1.02 | S. cerevisiae deletion strains, locus YKL190W, strain CNB1, hits give low values 1 | S. cerevisiae deletion strains, locus YLR039C, strain RIC1, hits give low values 1.06 | S. cerevisiae deletion strains, locus YLR058C, strain SHM2 (second series), hits give low values 0.987 | S. cerevisiae deletion strains, locus YLR085C, strain ARP6, hits give low values 0.95 | S. cerevisiae deletion strains, locus YLR262C, strain YPT6, hits give low values 1.03 | S. cerevisiae deletion strains, locus YML094W, strain GIM5, hits give low values 0.955 | S. cerevisiae deletion strains, locus YMR219W, strain ESC1, hits give low values 1.02 | S. cerevisiae deletion strains, locus YMR263W, strain SAP30, hits give low values 1 | S. cerevisiae deletion strains, locus YMR307W, strain GAS1, hits give low values 0.977 | S. cerevisiae deletion strains, locus YNL153C, strain GIM3, hits give low values 1.01 | S. cerevisiae deletion strains, locus YNL298W, strain CLA4 (second series), hits give low values 1.01 | S. cerevisiae deletion strains, locus YNL322C, strain KRE1, hits give low values 1.01 | S. cerevisiae deletion strains, locus YNR030W, strain Alg12, hits give low values 1.01 | S. cerevisiae deletion strains, locus YOL006C, strain TOP1, hits give low values 0.956 | S. cerevisiae deletion strains, locus YPL055C, strain LGE1, hits give low values 0.941 | S. cerevisiae deletion strains, locus YPL241C, strain CIN2, hits give low values 0.991 | S. cerevisiae deletion strains, locus YPR135W, strain CTF4, hits give low values 1.01 | S. cerevisiae strains, strain wild type, hits give low values 1.03
